# Experimental data: PubChem BioAssay (EPA / NIEHS)
# Active and inactive are the calls of the source. How the source made its calls: active means hit-call score of the fitted dose curve at least 0.9, where 1 is the maximum; inactive means score below 0.9.
# Molecular target: Cellular tumor antigen p53 (Homo sapiens) (UniProt P04637)
# Assay: ATG_p53_CIS: Attagene CIS-FACTORIAL HepG2 Assay for human p53 Transcription Factor (AID 2282994)
# Details: HepG2 p53 cis-element reporter, Attagene mRNA; actives raise or lower the signal
# Experimental: ATG_CIS is a cell-based, multiplexed-readout assay that uses HepG2, a human liver cell line, with measurements taken at 24 hours after chemical dosing in a 24-well plate.ATG_p53_CIS is one of 52 assay component(s) measured or calculated from the ATG_CIS assay. It is designed to make measurements of mRNA induction, a form of inducible reporter, as detected with fluorescence intensity signals by Reverse transcription polymerase chain reaction (RT-PCR) and Capillary electrophoresis technology.Data from the assay component ATG_p53_CIS was analyzed into 1 assay endpoint. This assay endpoint, ATG_p53_CIS, was analyzed with bidirectional fitting relative to DMSO as the negative control and baseline of activity. Using a type of inducible reporter, measures of mRNA for gain or loss-of-signal activity can be used to understand the reporter gene at the transcription factor-level as they relate to the gene TP53. Furthermore, this assay endpoint can be referred to as a primary readout, because this assay has produced multiple assay endpoints where this one serves a reporter gene function. To generalize the intended target to other relatable targets, this assay endpoint is annotated to the dna binding intended target family, where the subfamily is tumor suppressor.
# Human liver HepG2 cells are transiently transfected with multiple reporter transcription units (MRTUs) in 6-well plates using FuGene 6 reagent (Roche; 3 ml FuGene/1 mg DNA). The MRTU constructs are regulated by a cis-regulating element (promoter). […] A major difference between the CIS and TRANS system is that in CIS activities of endogenous TFs are measured, whereas the TRANS assay evaluates changes in activities of exogenous, chimeric NR-Gal4 proteins. […] At the end of 24 hour incubation, total RNA was isolated using TriZol reagent (Invitrogen). The isolated RNA is then reverse-transcribed using oligo(dT) primer and Mo-MLV reverse transcriptase (Invitrogen) with DNAse I (Ambion) treatment for 30 min. The one-tenth of the produced cDNA was amplified by PCR using Taq DNA polymerase (Invitrogen) and two reporter sequence-specific primers. The PCR products were fluorescently labeled by primer extension with 6-arboxyfluorescein (6-FAM) 5'-labeled reporter sequence-specific primer (2 min at 95 C, 20 s at 68 C and 10 min at 72 C) and these products were digested with 5U of HpaI (New England Biolabs) for 2h at 37 C. The fragments were purified using Qiaquick PCR columns (Qiagen), analyzed on an ABI 3130xL genetic analyzer (Applied Biosystems) with peak positions identified by using a set of X-rhodamine (ROX)-labeled MapMarker1000 molecular weight standards (BioVentures). The raw capillary electrophoresis data was processed using Attagraph software (Attagene).
# Cellular tumor antigen p53 (Homo sapiens), sequence (P04637 whole entry, looked up): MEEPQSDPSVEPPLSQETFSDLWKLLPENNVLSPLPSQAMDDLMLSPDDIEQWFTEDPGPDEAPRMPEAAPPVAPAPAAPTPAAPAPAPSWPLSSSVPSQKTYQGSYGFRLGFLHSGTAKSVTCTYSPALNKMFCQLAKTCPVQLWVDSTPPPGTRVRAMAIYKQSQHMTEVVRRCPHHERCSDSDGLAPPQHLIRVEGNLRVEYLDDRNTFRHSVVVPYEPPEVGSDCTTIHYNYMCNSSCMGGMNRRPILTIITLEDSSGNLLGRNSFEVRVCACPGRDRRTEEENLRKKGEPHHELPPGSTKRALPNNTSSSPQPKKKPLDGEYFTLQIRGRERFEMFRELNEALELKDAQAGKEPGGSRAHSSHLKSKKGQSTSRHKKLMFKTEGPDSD
SMILES,outcome,AC50
OCC(c1ccc(Cl)cc1)c1ccc(Cl)cc1,inactive,–
Nc1c(Oc2ccccc2)cc(O)c2c1C(=O)c1ccccc1C2=O,inactive,–
CC(=Cc1ccccc1)[N+](=O)[O-],–,18 µM (active)
OC[P+](CO)(CO)CO,inactive,–
CCCCCCCCCCBr,inactive,–
CCC(C)(C#N)N=NC(C)(C#N)CC (stereo not given),inactive,–
O=S(=O)(F)C(F)(F)C(F)(F)C(F)(F)C(F)(F)F,inactive,–
CN(CCCC(O)c1cccnc1)N=O (stereo not given),inactive,–
CC(C)(C#N)N=NC(C)(C)C#N,inactive,–
Clc1ccc(C(Cl)(Cl)Cl)cn1,inactive,–
COCCl,inactive,–
Clc1cnc(Oc2ccc(Oc3ncc(Cl)cc3Cl)cc2)c(Cl)c1,inactive,–
C=CC(F)(C(F)(F)F)C(F)(F)C(F)(F)F (stereo not given),inactive,–
CC(C)[C@@H](Nc1ccc(C(F)(F)F)cc1Cl)C(=O)OC(C#N)c1cccc(Oc2ccccc2)c1 (stereo not given in full),inactive,–
CCCCS(=O)(=O)Cl,inactive,–
Cc1c([N+](=O)[O-])c(C)c([N+](=O)[O-])c(C(C)(C)C)c1[N+](=O)[O-],inactive,–
ClCc1ccccc1CCl,–,50.7 µM (active)
C=CC(=O)NC(C)(C)CC(C)=O,inactive,–
CN(N=O)C(N)=O,inactive,–
N#Cc1ccccc1Cl,inactive,–

SMILES,outcome,AC50
O=C(Cl)OCCOCCOC(=O)Cl,inactive,–
C=C(C)C(=O)OCC(CC)CCCC (stereo not given),inactive,–
CCN(N=O)C(N)=O,inactive,–
NC(=O)c1ccc(N)nc1,inactive,–
COc1ccc([N+](=O)[O-])cc1O,inactive,–
O=C(NC(=O)c1c(F)cccc1F)Nc1cc(Cl)c(F)c(Cl)c1F,inactive,–
Brc1ccc(Br)cc1,inactive,–
O=S1(=O)OC(c2cc(Br)c(O)c(Br)c2)(c2cc(Br)c(O)c(Br)c2)c2ccccc21,–,126 µM (active)
BrCC(Br)c1ccccc1 (stereo not given),inactive,–
[Cl][Sn]([c]1ccccc1)([c]1ccccc1)[c]1ccccc1,–,0.167 µM (active)
C=CCCl,inactive,–
O=NN1CCOCC1,inactive,–
Cc1cc(-c2cc(C)c(N)c(C)c2)cc(C)c1N,–,80.2 µM (active)
O=C(Cc1ccccc1)OCCc1ccccc1,inactive,–
C=CC(=O)[O][Sn]([CH2]CCC)([CH2]CCC)[CH2]CCC,inactive,–
C=CCOC(N)=O,inactive,–
CCOC(=O)CC(=O)CCl,–,148 µM (active)
CCOP(=O)(OCC)SCCSCC,inactive,–
Cc1cc(SCc2sc(-c3ccc(C(F)(F)F)c(F)c3)nc2C)ccc1OCC(=O)O,–,47.1 µM (active)
O=S(=O)(c1ccc(Cl)cc1)c1cc(Cl)c(Cl)cc1Cl,inactive,–
